# Reference: PubChem BioAssay (NCI)
# Compounds without any hit were thinned out: in the full panel of roughly 83,000, 20% have a hit.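 A percent growth of 40 corresponds to 60% growth inhibition; 0 means no net growth; -100 means all cells died. Active threshold: below 10.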 Activity calls are given as the source filed them.
# System: RPMI-8226 leukemia
# Test: NCI-60 one-dose screen, 48 h (100 = growth as untreated, 0 = no growth, -100 = all killed)
# Details: 10 µM unless noted
# Procedure: Growth inhibition of the RPMI-8226 human tumor cell line is measured as a screen for anti-cancer activity. Cells are grown in 96 well plates and exposed to the test compound for 48 hours. Compounds are tested at a single concentration, which is 10^-5 M for most compounds. The reported endpoint is percent growth (GI% or GIPRCNT), where numbers from 0 - 100% represent growth inhibition, and numbers from -100% - 0 represent cell death. For example, a value of 40 represents 60% growth inhibition. A value of 0 means no net growth occurred over the course of the experiment. A value of -40 indicates 40% of cells at the beginning of the experiment died by the end of the experiment. A value of -100 means all cells are dead at the end of the experiment.
# NCI-60 Human Tumor Cell Lines Screen was performed using the standard one-dose NCI protocol, which is described in more detail at https://dtp.cancer.gov/discovery_development/nci-60/default.htm.
# Compounds with GIPRCNT values below 10 were considered active. Activity score was based on GIPRCNT using the following formula: […]
# Score is 0 for GIPRCNT values of 100 or above, 50 for GIPRCNT values of 0, and 100 for GIPRCNT values of -100.
row,SMILES,growth
1,Cc1ccc(-c2cc3nc(C(Cl)Cl)nc(-c4ccccc4)n3n2)cc1,82.5% (inactive)
2,O=C1C[C@@H](c2ccccc2)Oc2c(Cc3ccccc3O)c(O)c(Cc3cc(Cc4cc(Cc5ccccc5O)ccc4O)ccc3O)c(O)c21,88% (inactive)
3,COc1ccc(-c2cc(-c3cccc4ccccc34)n3c(n2)nc2ccccc23)cc1,32.7% (inactive)
4,O=C1[C@@H]2Cc3c([nH]c4ccccc34)[C@H](c3c(Cl)cccc3Cl)N2C(=O)CN1C1CCN(Cc2ccccc2)CC1,7.38% (active)
5,O=C(c1ccc(O)cc1)[C@@H]1[C@@H]2CCCN2[C@@]2(C(=O)N(C(=O)c3ccc(F)cc3)c3ccccc32)[C@H]1c1ccc(F)cc1,75.6% (inactive)
6,CCCCOc1ccc(S(=O)(=O)N2CCN(c3nccc(N4CCOCC4)n3)CC2)cc1,6.35% (active)
7,CCOC(=O)c1c(Nc2ccccc2)nn2c(-c3ccc(OC)c(OC)c3)ccnc12,30.4% (inactive)
8,NC(=S)N/N=C(/C=C/c1cn(-c2ccccc2)nc1-c1ccc(Cl)cc1)c1cc2ccccc2oc1=O,41% (inactive)
9,CC1COc2c(N3CCN(C)CC3)c(F)cc3c(=O)c(C(=O)N/N=C/c4cc[nH]c4)cn1c23 (stereo not given),45.3% (inactive)
10,Cn1cc2c(c1)-c1c(sc3nc(-c4ccc(NC(=O)Nc5cc(C(C)(C)C)on5)cc4)cn13)CC2,-7.75% (active)
11,N#Cc1c(-c2cccs2)cc(-c2cnccn2)nc1SCC(=O)NNC(=S)Nc1ccc(F)cc1,105% (inactive)
12,O=c1oc2ccc(-c3ccc(F)cc3F)cc2c(=O)n1-c1ccc(F)c(F)c1,-19.1% (active)
13,COc1ccc(-c2nc(SCCC(C)C)nc(N/N=C\c3ccc(O)cc3)c2C#N)cc1,42.7% (inactive)
14,CS(=O)(=O)c1nccc(-c2c(-c3ccc(F)c(OCc4ccc(F)cc4)c3)nc3sccn23)n1,38.8% (inactive)
15,O=C1c2c(c3c4cccnc4[nH]c3c3ccc4ccccc4c23)C(=O)N1CCN1CCCCC1,70.3% (inactive)
16,CCN1C(=O)N(CC)C2SC(N/N=C/C=C/c3ccccc3OC)=NC21 (stereo not given),14.3% (inactive)
17,N#C/C(=C\c1ccc(N2CCCCC2)cc1)C(=O)Nc1sc2c(c1C#N)CCC2,69.3% (inactive)
18,COc1cc(C2CC(c3ccc(Nc4nc(NCCO)nc(Nc5ccc(Cl)cc5)n4)cc3)=Nc3c(N)nc(N)nc3N2)cc(OC)c1OC (stereo not given),37.5% (inactive)
19,CCOC(=O)c1c(NCC(=O)Nc2cccc([N+](=O)[O-])c2)sc2c1CCCC2,-10.7% (active)
20,CC(C)(C)CC(C)(C)n1nnnc1C(Nc1ccccc1)c1cc2cccc3ccc4cccc1c4c32 (stereo not given),82.2% (inactive)

row,SMILES,growth
1,CCOC(=O)C1=C(C)Nc2nnc(Nc3ccccc3)n2C1c1ccccc1 (stereo not given),77% (inactive)
2,COc1ccc(C2C(C#N)=C(N)Oc3c2sc2ccc(C)cc32)cc1 (stereo not given),36.5% (inactive)
3,CN(C)c1ccc(/C=N/Nc2nc(N/N=C/c3ccc(N(C)C)cc3)nc(N3CCOCC3)n2)cc1,35% (inactive)
4,CCCCCCNC(=O)Oc1ccc(/C(=C(/C)c2ccc(OC)cc2)c2ccc(OCCN3CCCC3)cc2)cc1,16.8% (inactive)
5,Cc1nn(-c2ccc(Cl)cc2)c(C)c1N=Nc1ccc2oc(=O)ccc2c1,72.3% (inactive)
6,NC(N)=NS(=O)(=O)c1ccc(N=NC2C(=O)NN(c3ccccc3)C2=O)cc1 (stereo not given),98.8% (inactive)
7,COc1ccc(CN2C(=O)/C(=C/c3nc(CO)cs3)SC2=S)cc1,18.5% (inactive)
8,COc1ccccc1N1CCN(C2=NN=C(c3cccc(Cl)c3)c3ccccc3C2)CC1,9.68% (active)
9,C#C[C@]1(O)CC[C@H]2[C@@H]3CC=C4c5sc(Nc6ccc(OC)nc6)nc5CC[C@]4(C)[C@H]3CC[C@@]21C,-21.7% (active)
10,C/C(=N\NC(=S)Nc1ccc(Br)cc1)c1cc2ccccc2oc1=O,16.3% (inactive)
11,Cc1ccc(/C=C/CC(=O)Nc2ccc(C(=O)Nc3ccc(F)cc3N)nc2)cn1,8.53% (active)
12,COc1ccc(/C=C/C(=O)c2nnn(-c3ccc(C(=O)O)cc3)c2C)cc1OC,99.4% (inactive)
13,CNC(=O)c1c(NC(=O)c2ccc(F)cc2F)sc2c1CCC(=O)C2,-12.3% (active)
14,CC(C)(C)OC(=O)N1CCN(S(=O)(=O)/N=C2\NC(=O)NC2=C(Cl)Cl)CC1,84.7% (inactive)
15,O=C(COc1cccc2cccnc12)Nc1ccc(C(=O)/C=C/c2ccc(Cl)cc2)cc1,7.02% (active)
16,Cc1cc(O)c(=O)cc2c1C[C@H]1CC(C)(C)/C=C/C[C@]3(C)Oc4cc(=O)c(O)cc(C)c4C[C@H]3C[C@H](O)[C@@]1(C)O2,-0.673% (active)
17,CC1CCc2c(sc3nc(SCC(=O)N/N=C/c4ccc(Cl)cc4)n(-c4ccccc4)c(=O)c23)C1 (stereo not given),101% (inactive)
18,N/C(=N\c1nc2ccc([N+](=O)[O-])cc2s1)C(Cl)(Cl)Cl,38.9% (inactive)
19,O=C(NCCCNc1cc(-c2cn(-c3ccccc3)nc2-c2cccc(O)c2)ccn1)Nc1cc(C(F)(F)F)cc(C(F)(F)F)c1,43.9% (inactive)
20,CN(c1ccc(F)cc1)S(=O)(=O)c1ccc(-c2cnc(C3CC3)o2)cc1,14.1% (inactive)
